# ssDAF12 agonist: activators of S. stercoralis DAF-12 nuclear receptor | HEK293 ssDAF-12/GRIP1 lit1-tk-luc reporter, luminescence; % of 3 µM dafachronic acid response | activation, % at 6.8 µM | 370,000 tested, 1% active;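 active = activation above the mean over all tested compounds plus 3 SD, cut at about 0.9% in these data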;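 note: 0% = DMSO-only wells and 100% = 3 µM delta7-dafachronic acid wells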
# DAX1 inh-1: inhibitors of DAX1 repression of SF-1 activated StAR promoter; 370,000 tested, 1.1% active; HEK293T StAR-luciferase reporter, SF-1/DAX-1 repression relief; inhibition, % at 6.8 µM;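 active = inhibition above the mean over all tested compounds plus 3 SD, cut at about 3.6% in these data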;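 note: 0% = DAX-1 cells with DMSO and 100% = cells lacking DAX-1 with DMSO; higher inhibition means more luminescence from relief of DAX-1 repression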
# hgDAF12 agonist: hgDAF-12 agonism, primary luciferase screen; AID 687014; HEK293 GAL4-hgDAF12 UAS-luciferase reporter, agonist luminescence; normalized to butyrate control; 370,000 tested, 1.8% active; activation, % at 6.8 µM;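 active = activation above a cutoff set at the mean of all screened compounds plus 3 SD, cut at about 10% in these data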;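 note: 0% = DMSO wells and 100% = sodium butyrate wells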
# hcDAF-12 act: H. contortus DAF-12 activation, primary screen. HEK293 hcDAF-12 lit1-tk-luc reporter, luminescence; 0% DMSO, 100% Δ7-dafachronic acid. activation, % at 6.8 µM. 370,000 tested, 1.4% active. AID 652067;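 active = activation above the mean of all tested compounds plus 3 SD, cut at about 5.5% in these data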;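 note: 100% = response to 3 µM Δ7-dafachronic acid high control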
# DAX1 inh-2: inhibits human nuclear receptor DAX1; HEK293 Gal4-DAX1 luciferase reporter, luminescence; inhibition, % at 6.75 µM; 340,000 tested, 0.99% active; AID 504766;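 active = inhibition above the mean over all tested compounds plus 3 SD, cut at about 4.2% in these data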;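 note: 0% = DAX1-transfected cells with DMSO and 100% = empty-vector control cells with DMSO; inhibition shows as a rise in luminescence from relieved DAX1 repression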
# Target sequence (P51843 207-470 limits assumed): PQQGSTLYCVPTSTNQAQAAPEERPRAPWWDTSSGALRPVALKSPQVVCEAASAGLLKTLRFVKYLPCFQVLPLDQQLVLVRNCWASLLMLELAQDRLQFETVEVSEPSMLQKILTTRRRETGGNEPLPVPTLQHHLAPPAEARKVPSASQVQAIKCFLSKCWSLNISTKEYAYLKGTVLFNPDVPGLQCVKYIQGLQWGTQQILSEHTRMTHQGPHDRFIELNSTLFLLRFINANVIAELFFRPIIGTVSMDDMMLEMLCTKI
# FXN GAA850 act: increases GAA850 frataxin promoter reporter activity. activation, % at 6 µM. HEK293 lucGAA850 FXN promoter luciferase reporter, 24 h; percent of 10 µM SAHA response. AID 540364. 360,000 tested, 0.56% active;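 active = activation above the average of all compounds screened plus 3 SD, cutoff fixed separately per campaign, cut at about 7.5% in these data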;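 note: 0% = DMSO wells and 100% = 10 µM SAHA wells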
# An asterisk follows results filed as active; . = no result shown; ! = a repeat was not active. Compounds with a hit are over-represented: about 4.5% of the library has one in this group of screens.
SMILES,ssDAF12 agonist,DAX1 inh-1,hgDAF12 agonist,hcDAF-12 act,DAX1 inh-2,FXN GAA850 act
Cc1cc(=O)[nH]c(SCC(=O)Nc2ccc(Cl)cc2)n1,-1,0,-3,0,.,.
Oc1ccccc1-c1n[nH]c(=S)n1Cc1ccccc1,1.5*,0,-1,5,1,1
O=C(COC(=O)/C=C/c1ccccc1)NC(=O)NCc1ccccc1,-1,0,1,-2,1,0
COc1ccc(-n2c(SCC(=O)Nc3ccc(S(=O)(=O)Nc4nccs4)cc3)nnc2-c2ccco2)cc1,-1,0,-4,-2,.,.
COc1cc2ccccc2cc1C(=O)Nc1ccc(O)cc1,1.4*,2,7,4,4.4*,7
O=C(NCCc1cccs1)C1CC(c2ccccc2[N+](=O)[O-])=NO1 (stereo unspecified),0,2,5,5.8*,3,6
O=C(NCC1CC1)c1ccc2c3n(nc2c1)-c1ccc(Cl)cc1CO3,-1,1,12*,2,0,4
CCCC(C)(C)C(=O)N1CCC1(C)C(=O)NS(=O)(=O)c1ccc(Cl)cc1 (stereo unspecified),-1,-1,2,1,.,1
CC(O)CNc1nc2sc3c(c2c(=O)n1CCc1ccccc1)CCCCC3 (stereo unspecified),-1,-1,2,0,6.5*,7
Cn1c(=O)n(CC(=O)O)c(=O)c2c1nc1n2CCS1,-1,0,-1,-1,6.4*!,0
CCN(Cc1ccccc1)C(=O)CCCN1C(=O)COc2ccc(C)cc21,-2,-2,2,-2,.,.
O=C1NC(=O)C(=Cc2ccc(Cl)c(Cl)c2)S1,-1,0,4,2,2,1
O=c1cc(-c2ccccc2)c2c([nH]1)CCCC2,-1,-1,1,5.7*,0,0
CC(=O)c1ccc(N2CCN(C(=O)[C@H](C)NC(=O)c3ccccc3Cl)CC2)cc1,-1,1,0,-1,6.0*,0
O=C(NC1=NCCS1)Nc1ccccc1,0,3,11*,3,1,2
COC(=O)c1cc(-c2cc3ccccc3o2)c(=O)n2c1CCC2,0,0,4,2,.,.
CCOC(=O)C(c1nc2ccccc2[nH]1)n1c(-c2ccccn2)nc2ccccc21 (stereo unspecified),0,2,8,6.5*,.,.
Cc1ccc(S(=O)(=O)Cc2ccc(C(=O)N3CCN(c4ccccn4)CC3)o2)cc1,-2,0,0,-1,4.7*,-1
O=C(/C=C/Nc1ccccc1Oc1ccccc1)c1ccco1,0,2,5,5,0,1
CC(=O)Oc1ccc2c(c1)C(=O)c1ccccc1CO2,-1,-1,2,2,0,2
O=c1[nH]c2c(=O)[nH]cnc2nc1-c1ccccc1,-1,0,0,0,-1,0
CCc1cccc(NC(=O)Cn2ncn3c(cc4ccccc43)c2=O)c1,0,-1,1,6.4*,0,1
C=CCNC(=O)COc1ccccc1C#N,-2,1,6,1,0,2
O=C(c1cc(COc2ccc(F)cc2F)on1)N1CCSCC1,-1,3,12*,2,1,6
Cc1ccnc(NC(=O)c2ccc3[nH]c(=O)c(=O)[nH]c3c2)c1,3.3*,0,2,1,0,0
SMILES,ssDAF12 agonist,DAX1 inh-1,hgDAF12 agonist,hcDAF-12 act,DAX1 inh-2,FXN GAA850 act
NC(=O)NC[C@@H]1CC[C@@H](Cc2ccc(-c3ccccc3)cc2)O1,.,.,.,.,0,4
COc1ccc(C(=O)n2cnc3ccccc32)cc1Br,1,1,-1,-1,1,1
COc1cccc(C(=O)N/N=C(\C)c2ccc(NC(=O)Cc3ccccc3)cc2)c1OC,0,3.8*,8,4,1,2
O=C(NCCc1c[nH]c2ccccc12)OCc1cn(Cc2ccccc2C(F)(F)F)nn1,0,0,-3,-2,.,.
C=CCn1c(COc2cccc3ccc(C)nc23)nnc1SCC(=O)OC,0.9*,1,1,3,0,0
O=C(NCCc1c[nH]c2ccccc12)C(=O)NCC1OCCCN1S(=O)(=O)c1cccs1 (stereo unspecified),2.2*,-1,-1,0,0,-1
C[C@H](O)[C@@H]1CN2CCc3c([nH]c4c(-c5ccc6c(c5)OCO6)cccc34)[C@@H]2C[C@@H]1N(C)C(=O)c1ccco1,-1,-1,-3,0,.,.
O=C(Nc1ccc(S(=O)(=O)N2CCCC2)cc1)c1ccc(OCC2CCCO2)cc1 (stereo unspecified),-3,-4,-2,-4,-2,-1
N/C(=N\OC(=O)c1cccc(Br)c1)c1ccccc1,1.3*,2,10,6.1*,2,6
COC(=O)[C@]12C[C@H](CC(=O)N3CCCC3)C(=O)N(CCc3ccc(OC)c(OC)c3)C1=C[C@H](C(C)(C)C)O[C@@H]2C,-2,-1,4,-2,.,.
Cn1c(-c2ccc(CN3CCCCC3)o2)nc2ccccc21,1.2*,3,9,5.8*,1,3
CC(=O)C1=C(C)NC(SCC(=O)c2ccc(Cl)cc2)=C(C#N)C1CC(C)C (stereo unspecified),-1,1,0,-2,0,0
CC(C)[C@H](NC(=O)c1ccco1)C(=O)Nc1ccc(N2CCCCCC2)cc1,-1,-1,-1,3,0,1
Cc1cc(NC(=O)CSc2nc(N)c(NC(=O)c3ccccc3F)c(=O)[nH]2)no1,0.9*,-2,-1,1,0,0
O=[N+]([O-])c1ccc(OCCCCCN2CCOCC2)cc1,0,0,7,4,5.0*,-1
CCC1(CC)Nc2ccccc2C(=O)N1c1ccc(OC)cc1,1,3,10,3,2,1
Oc1ccc(CNc2ccc(C(F)(F)F)cc2F)c2cccnc12,0,.,4,4,.,.
CC(=O)Nc1ccc(S(=O)(=O)Nc2nc3ccccc3nc2N2CCCCCC2)cc1,-1,0,-2,0,0,-3
CC(=O)N1CCc2cc(S(=O)(=O)NC3CCN(C(=O)CCl)CC3)ccc21,-1,-3,-6,-1,.,.
CN(CC(=O)Nc1ccccc1C(F)(F)F)C(=O)c1ccc(N2C(=O)CCC2=O)cc1,-2,1,-2,0,4.5*,2
Cc1nn2c(-c3ccco3)nnc2c2ccccc12,0,1,2,5.9*,1,3

# Compound activity from PubChem.
